# SW480 rerep: inducers of DNA re-replication in SW480 colon cancer cells; SW480 DNA re-replication, Hoechst DNA content imaging, 48 h; Potency, µM (series often up to 46.1 µM), without a hit: at the top dose re-replication activation, most hits filed as activators; 340,000 compounds, 1.8% hits; AID 624297; further: % of control where 0% means no effect; nearly all actives have a fitted effect of over 55% in size
#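 250 cells/well; 23 nL cpd via pin tool; 48 hr, 37 C, 5% CO2; Hoechst 40 min; imager read of total nuclear intensity, ex 405/em 500-530 nm.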
# MCF10A rerep: inducers of DNA re-replication in MCF 10A breast cells. 350,000 compounds, 2.9% hits. MCF 10A DNA re-replication, Hoechst nuclear intensity, 48 h. Potency, µM (titrated, usually from 46.1 µM), without a hit: at the top dose activity, positive = re-replication, actives largely listed as activators; further: % of control where 0% means no effect; nearly all actives have a fitted effect of over 50% in size
# KB-3-1 cytotox: kills parental KB-3-1 adenocarcinoma cells; KB-3-1 viability, CellTiter-Glo ATP luminescence, 72 h; Potency, µM (titrated, usually from 46.1 µM), hits mostly cytotoxic; 400,000 compounds, 1.4% hits; AID 1347075; further: on the % scale 0 is the no-effect control and ±100 the full control effect; nearly all actives have a fitted effect of over 60% in size
#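 Cells are dispensed, compounds pinned in, plates held at 37 °C for 72 h, then CellTiter-Glo is added and luminescence read after 10 minutes. Cell line: parental KB-3-1 in phenol-red-free DMEM, 10% FBS.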
# HT1080 IDH1KD tx: kills HT-1080 cells with IDH1 knockdown. HT-1080 IDH1 knockdown viability, ATP luminescence, 48 h. Potency, µM (highest dose often 46.1 µM), without a hit: top-dose activity, negative = toxicity, hits mostly cytotoxic. 360,000 compounds, 2% hits;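 further: 0% = DMSO wells and -100% = cell-free medium wells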
#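 Knockdown cells (IDH1KD HT-1080) received compounds 2 h after plating at 750 cells/well and were kept 48 h at 37 °C in 5% FBS RPMI. A CellTiter-Glo luminescence read gave % activity for curve fitting.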
# KB-V1 cytotox: kills drug-selected multidrug resistant KB-V1 cells | KB-V1 MDR cells viability, CellTiter-Glo, 72 h | Potency, µM (top dose mostly 46.1 µM), actives largely listed as cytotoxic | 400,000 compounds, 3.4% hits | AID 1347076; further: on the % scale 0 is the no-effect control and ±100 the full control effect; nearly all actives have a fitted effect of over 60% in size
#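 KB-V1, DMEM (no phenol red) + 10% FBS; cpd pin-transferred, titration series; 72 h, 37 degrees C; CellTiter-Glo, luminescence. Data normalized, curve-fit.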
# HT1080NT lethal: kills 2HG-producing HT-1080-NT fibrosarcoma cells; HT-1080-NT fibrosarcoma viability, CellTiter-Glo ATP luminescence, 48 h; Potency, µM (highest dose often 46.1 µM), for the others: at the highest dose activity, negative = less viability, actives largely listed as cytotoxic; 360,000 compounds, 1.6% hits; AID 686970;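 further: NT is the 2HG producing partner of a matched IDH1 knockdown line; 0% = DMSO-treated cells and -100% = media-only wells without cells; nearly all actives have a fitted effect of over 55% in size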
#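 A 48-hour cytotoxicity screen used HT-1080-NT cells plated 2 hours before compound delivery. ATP-based CellTiter-Glo luminescence measured viability, normalized to DMSO and no-cell controls.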
# * marks the source's active call; other numbers are inactive results; i = inactive; ? = inconclusive; . = no result given; [ ] = dose if it differs, or a comment. The list is not random: actives were taken first. Their share in the collection is about 8%. The call rests on the fitted dose curve; in most records, active means well fitted curve in the direction sought with a large enough effect; inconclusive means small, poorly fitted or top-dose-only effect, or another doubt; inactive means no such curve, though single readings can be large; an effect the other way counts as inactive or inconclusive. Potency means the concentration at half of the fitted maximal effect.
SMILES,SW480 rerep,MCF10A rerep,KB-3-1 cytotox,HT1080 IDH1KD tx,KB-V1 cytotox,HT1080NT lethal
COc1cc2c(cc1NC(=O)COC(=O)CNC(=O)c1ccccc1)oc1ccccc12,0%,-1%,i,-7%,i,-4%
O=C(Nc1ccc(F)cc1)c1ccc(S(=O)(=O)NCC2CCCO2)cc1 (stereo not drawn),-10%,-2%,?,3%[9.24 µM],13µM*,?
COC(=O)c1c(NC(=O)C2CCCO2)sc2c1CCC2 (stereo not drawn),-4%[9.22 µM],-5%,i,6%,i,5%
COc1ccccc1C(=O)NCC(=O)N/N=C/c1ccncc1,5%,0%,i,20%,i,15%
Cc1ccnc(NC(=S)NC(=O)/C=C/c2ccco2)c1,?,?,10µM*,?,8.2µM*,?
O=C(N/N=C/c1ccc2c(c1)OCO2)c1ccccn1,8%,3%,?,?,15µM*,?
CN(Cc1ccccc1F)Cc1cc(=O)oc2cc(O)c(Cl)cc12,?,5.8µM*,?,-12%,i,-5%
COc1ccc(C(=O)N/N=C/C(Br)=C/c2ccccc2)cc1,?,?,i,-13%,?,-11%
CC(=O)C1=C(C)NC(SCC(N)=O)=C(C#N)C1c1cccs1 (stereo not drawn),0%,?,i,2%[9.24 µM],i,-1%
Cc1cc(Cl)ccc1OCC(=O)NC1CCCC1,28%,-15%,?,-10%,?,?
Cc1cc(=O)[nH]c(SCC(=O)Nc2nc3ccccc3s2)n1,?,0.58µM*,i,0%,?,-7%
COc1ccc(NC(=O)N2CCCC(c3nc(-c4ccc(OC)cc4)no3)C2)cc1 (stereo not drawn),5%,18%,i,-24%,i,-3%
Cc1cc2nc(SCCOC(=O)Nc3ccccc3)nc(C)c2cc1C,5%,8%,i,10%,21µM*,5%
COc1ccc(-n2c(=O)[nH]c3cc(C(=O)NCCc4ccc(Cl)cc4)ccc3c2=O)cc1OC,?,15µM*,i,-8%,i,0%
Nc1nc(=S)c2[nH]c(=S)[nH]c2[nH]1,?,?,?,?,?,0%
CC(=O)c1ccc(S(=O)(=O)N2CCN(c3nc(-c4cccs4)nc4ccccc34)CC2)cc1,.,.,i,.,i,.
COc1ccc(OC)c(Nc2ncc3c(n2)CCN(Cc2cc(OC)c(OC)c(OC)c2)C3)c1,.,.,i,.,i,.
CCCCCCCCOc1ccccc1C(=O)Nc1ccc(C(=O)OCC[N+](C)(CC)CC)cc1,-2%,27µM*,.,.,.,.
COC(=O)c1c(C)[nH]c(-c2csc(N)n2)c1C,15µM*,?,?,?,i,?
OC(c1cc(-c2ccc(C(F)(F)F)cc2)nc(C(F)(F)F)c1)C1CCCCN1 (stereo not drawn),?,23µM*,i,?,i,?
Cc1ncc(CO)c2c1Oc1nc(-c3ccccc3)nc(SCC(=O)N3CCOCC3)c1C2,-3%,0%,i,-10%,i,-14%
Cc1ccc2c(CNCc3ccccc3)cc(=O)oc2c1,8.2µM*,12µM*,5.2µM*,8.2µM*,3.7µM*,5.2µM*
CC1CCN(C(=O)CSc2nc3ccccc3c(=O)n2Cc2ccc3c(c2)OCO3)CC1,19%,?,?,-26%,4.6µM*,?
N#Cc1cnc(SCC(=O)N2CCCC2)nc1N,-7%,-2%,i,4%,?,2%
CCCCNC(=O)Oc1cccc(N2CCCC2=O)c1,-4%,?,i,18%,?,12%
SMILES,SW480 rerep,MCF10A rerep,KB-3-1 cytotox,HT1080 IDH1KD tx,KB-V1 cytotox,HT1080NT lethal
CCC(Sc1nc2cc(OC)c(OC)cc2c(=O)n1Cc1ccc(OC)cc1)C(=O)NCCOC (stereo not drawn),-12%[1.84 µM],25%,i,0%,i,6%
Cc1ccc(NC(=O)CSc2nnc(COc3ccc(Cl)cc3)o2)c(C)c1,.,.,i,.,i,.
OCCNc1nc2ccccc2nc1NCCO,-2%,2%,i,6%,i,5%
CC1CCCCN1S(=O)(=O)c1ccc(NC(=O)c2ccco2)cc1 (stereo not drawn),5%,-2%,i,3%,i,0%
C=CCn1c(SCC(=O)Nc2c(C)n(C)n(-c3ccccc3)c2=O)nnc1-c1cccnc1,-9%,1%,i,0%,i,-9%
NC(=NCCc1ccccc1)NS(=O)(=O)c1ccc(F)cc1,-8%,11%,i,2%,16µM*,-9%
O=C(NCC1CCCO1)C(Cc1ccccc1)N1C(=O)C2C3C=CC(C4CC34)C2C1=O (stereo not drawn),?,15µM*,i,-3%,i,9%
Cc1cc(-c2nc(C)c(C(=O)NN)s2)no1,?,18µM*,i,?,i,?
Cc1ccc(-c2csc3nc(-c4ccncc4)[nH]c(=O)c23)cc1,5.2µM*,18µM*,?,-9%,i,-13%
CSc1nc(SCC(=O)NC(c2ccccc2)c2ccccc2)c2c3c(sc2n1)CN(C)CC3,5.8µM*,5.2µM*,?,?,?,-28%
COc1cc(/C=C2\COC/C(=C\c3cc(OC)c(OC)c(OC)c3)C2=O)cc(OC)c1OC,?,?,?,0.52µM*,?,?
COc1ccc(COc2cc(-c3cccc(OC)c3)nc3ccc(NC(=O)C(C)C)cc23)cc1,15µM*,?,2.6µM*,2.9µM*,?,?
COc1ccccc1CCN1CCCC(CN(C)C(=O)CCC(=O)N(C)C)C1 (stereo not drawn),-5%,-2%,i,-1%,?,14%
Cc1ccc(CN2C3=NCCCN3c3ccccc32)cc1,?,-11%,?,-30%,i,-10%
CCCCOc1ccc2c(c1)/C(=C(\C(Cl)=C(Cl)Cl)[N+](=O)[O-])N2,26%,?,?,-2%,21µM*,9%
COc1ccc(NC(=O)COc2cc(C)cc(C)c2)cc1S(=O)(=O)N1CCCCC1,5.8µM*,21µM*,?,?,18µM*,?
O/N=C\c1ccc(-c2ccccc2)o1,?,-79%,i,17%,i,17%
CCCCN(CC)S(=O)(=O)c1ccc(C(=O)N=c2sc3cc(NC(C)=O)ccc3n2C)cc1,7.3µM*,10µM*,?,23%,i,13%

# Source: PubChem (National Center for Advancing Translational Sciences (NCATS))
